According to publication PMC7862700, “An all-to-all approach to the identification of sequence-specific readers for epigenetic DNA modifications on cytosine”:

These sequences were tested against T1, EHF (Homo sapiens, UniProt Q9NZC4 1-300) (assay: DAPPL (digital affinity profiling via proximity ligation, sequencing); 10 mM Tris-HCl pH 7.5, 50 mM NaCl, 1 mM DTT, 4% glycerol, room temperature, 30 min; GST-TFs on glutathione beads, 16-mer random dsDNA library, 0.1% formaldehyde crosslink after washing; high values mean tight binding). Details: protein: recombinant; tags: N-terminal GST; dsDNA, one strand shown.
T1 sequence: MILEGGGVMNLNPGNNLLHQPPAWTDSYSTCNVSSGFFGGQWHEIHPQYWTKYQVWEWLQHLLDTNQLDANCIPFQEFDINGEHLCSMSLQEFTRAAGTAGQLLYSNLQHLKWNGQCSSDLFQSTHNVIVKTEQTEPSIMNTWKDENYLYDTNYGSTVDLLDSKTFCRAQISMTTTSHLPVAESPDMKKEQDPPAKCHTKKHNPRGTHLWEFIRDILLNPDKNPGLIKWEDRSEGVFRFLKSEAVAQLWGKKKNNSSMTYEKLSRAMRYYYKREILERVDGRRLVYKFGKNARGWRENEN
Outline: (§1)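 Binding signal is each hexamer's read frequency for a factor divided by its frequency in the tag-only sample. The factors were GST-fused human transcription factors from yeast, captured on glutathione beads, DNA-barcoded and pooled with that sample. Pools were incubated with 200 nmole of a random double-stranded 16-mer DNA library in Tris/NaCl/DTT/glycerol buffer at room temperature for 30 min, then washed, crosslinked with 0.1% formaldehyde, proximity-ligated with BsaI/T4 ligase (1 h, 37 °C), PCR-amplified and sequenced on an Illumina NextSeq500.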

Point of comparison: CTTGCC, binding signal 1.33 fold enrichment (6-mer frequency, TF over GST control). Against it:
- ATATAC — lower, 1.22 fold enrichment (6-mer frequency, TF over GST control)
- CTTTCC — higher, 2.05 fold enrichment (6-mer frequency, TF over GST control)
- ACGTCT — lower, 1.13 fold enrichment (6-mer frequency, TF over GST control)
- TCTACT — higher, 1.35 fold enrichment (6-mer frequency, TF over GST control)
- TTGGTT — higher, 1.4 fold enrichment (6-mer frequency, TF over GST control)
- GTTCTG — lower, 1.16 fold enrichment (6-mer frequency, TF over GST control)
- ATGGTT — lower, 1.28 fold enrichment (6-mer frequency, TF over GST control)
- TCCTTG — lower, 1.32 fold enrichment (6-mer frequency, TF over GST control)
- CGACTC — higher, 1.43 fold enrichment (6-mer frequency, TF over GST control)
- AAGTCC — lower, 1.27 fold enrichment (6-mer frequency, TF over GST control)
- ATTTAA — lower, 1.2 fold enrichment (6-mer frequency, TF over GST control)
- CCTGAC — higher, 1.58 fold enrichment (6-mer frequency, TF over GST control)
- CCCGAT — lower, 1.22 fold enrichment (6-mer frequency, TF over GST control)
- TAGTAT — higher, 1.38 fold enrichment (6-mer frequency, TF over GST control)
- AAACCT — lower, 1.16 fold enrichment (6-mer frequency, TF over GST control)
- GTCTCG — lower, 1.28 fold enrichment (6-mer frequency, TF over GST control)
- ACTTCA — higher, 1.35 fold enrichment (6-mer frequency, TF over GST control)
- CTCAAT — lower, 1.25 fold enrichment (6-mer frequency, TF over GST control)
- CCAATA — lower, 1.25 fold enrichment (6-mer frequency, TF over GST control)
- GCCTTA — lower, 1.11 fold enrichment (6-mer frequency, TF over GST control)
- GATTCA — lower, 1.18 fold enrichment (6-mer frequency, TF over GST control)
- GCTCCA — lower, 1.19 fold enrichment (6-mer frequency, TF over GST control)
- TCCTTT — higher, 1.73 fold enrichment (6-mer frequency, TF over GST control)
- CATTCT — higher, 1.35 fold enrichment (6-mer frequency, TF over GST control)
- TTCCTG — higher, 2.23 fold enrichment (6-mer frequency, TF over GST control)
- CCTCCT — higher, 1.42 fold enrichment (6-mer frequency, TF over GST control)
- TATGAT — lower, 1.27 fold enrichment (6-mer frequency, TF over GST control)
- CGATCT — lower, 1.32 fold enrichment (6-mer frequency, TF over GST control)
- AGCTAT — lower, 1.23 fold enrichment (6-mer frequency, TF over GST control)
- TTATGC — higher, 1.43 fold enrichment (6-mer frequency, TF over GST control)
- TATCAT — lower, 1.21 fold enrichment (6-mer frequency, TF over GST control)
- ATTTCA — lower, 1.24 fold enrichment (6-mer frequency, TF over GST control)
- TCTCGA — higher, 1.37 fold enrichment (6-mer frequency, TF over GST control)
- TACGCT — lower, 1.25 fold enrichment (6-mer frequency, TF over GST control)
- CTGCTG — higher, 1.39 fold enrichment (6-mer frequency, TF over GST control)
- GCCTCG — lower, 1.3 fold enrichment (6-mer frequency, TF over GST control)
- TATTGA — lower, 1.15 fold enrichment (6-mer frequency, TF over GST control)
- TTGATA — lower, 1.14 fold enrichment (6-mer frequency, TF over GST control)
- TGGATG — higher, 1.5 fold enrichment (6-mer frequency, TF over GST control)

Each sequence was assayed against SPI1 (Homo sapiens, UniProt P17947 1-270) in the same assay as above. Details: protein: recombinant; tags: N-terminal GST; dsDNA, one strand shown.
Outline: as §1

Point of comparison: TCCTTG, binding signal 1.31 fold enrichment (6-mer frequency, TF over GST control). Against it:
- ATATAC — lower, 1.19 fold enrichment (6-mer frequency, TF over GST control)
- CTTTCC — higher, 1.84 fold enrichment (6-mer frequency, TF over GST control)
- ACGTCT — lower, 1.15 fold enrichment (6-mer frequency, TF over GST control)
- TCTACT — higher, 1.42 fold enrichment (6-mer frequency, TF over GST control)
- TTGGTT — higher, 1.43 fold enrichment (6-mer frequency, TF over GST control)
- GTTCTG — lower, 1.17 fold enrichment (6-mer frequency, TF over GST control)
- ATGGTT — lower, 1.3 fold enrichment (6-mer frequency, TF over GST control)
- CGACTC — higher, 1.35 fold enrichment (6-mer frequency, TF over GST control)
- AAGTCC — higher, 1.36 fold enrichment (6-mer frequency, TF over GST control)
- ATTTAA — lower, 1.16 fold enrichment (6-mer frequency, TF over GST control)
- CCTGAC — higher, 1.44 fold enrichment (6-mer frequency, TF over GST control)
- CCCGAT — lower, 1.16 fold enrichment (6-mer frequency, TF over GST control)
- TAGTAT — lower, 1.23 fold enrichment (6-mer frequency, TF over GST control)
- AAACCT — lower, 1.18 fold enrichment (6-mer frequency, TF over GST control)
- GTCTCG — higher, 1.33 fold enrichment (6-mer frequency, TF over GST control)
- ACTTCA — higher, 1.45 fold enrichment (6-mer frequency, TF over GST control)
- CTCAAT — higher, 1.33 fold enrichment (6-mer frequency, TF over GST control)
- CCAATA — lower, 1.2 fold enrichment (6-mer frequency, TF over GST control)
- GCCTTA — lower, 1.13 fold enrichment (6-mer frequency, TF over GST control)
- GATTCA — lower, 1.16 fold enrichment (6-mer frequency, TF over GST control)
- GCTCCA — lower, 1.28 fold enrichment (6-mer frequency, TF over GST control)
- TCCTTT — higher, 1.83 fold enrichment (6-mer frequency, TF over GST control)
- CATTCT — lower, 1.26 fold enrichment (6-mer frequency, TF over GST control)
- TTCCTG — higher, 2.64 fold enrichment (6-mer frequency, TF over GST control)
- CCTCCT — higher, 1.7 fold enrichment (6-mer frequency, TF over GST control)
- TATGAT — lower, 1.18 fold enrichment (6-mer frequency, TF over GST control)
- CGATCT — lower, 1.22 fold enrichment (6-mer frequency, TF over GST control)
- AGCTAT — lower, 1.15 fold enrichment (6-mer frequency, TF over GST control)
- TTATGC — higher, 1.34 fold enrichment (6-mer frequency, TF over GST control)
- CTTGCC — higher, 1.38 fold enrichment (6-mer frequency, TF over GST control)
- TATCAT — lower, 1.13 fold enrichment (6-mer frequency, TF over GST control)
- ATTTCA — lower, 1.23 fold enrichment (6-mer frequency, TF over GST control)
- TCTCGA — higher, 1.36 fold enrichment (6-mer frequency, TF over GST control)
- TACGCT — the same, 1.31 fold enrichment (6-mer frequency, TF over GST control)
- CTGCTG — lower, 1.24 fold enrichment (6-mer frequency, TF over GST control)
- GCCTCG — lower, 1.21 fold enrichment (6-mer frequency, TF over GST control)
- TATTGA — lower, 1.05 fold enrichment (6-mer frequency, TF over GST control)
- TTGATA — lower, 1.14 fold enrichment (6-mer frequency, TF over GST control)
- TGGATG — higher, 1.37 fold enrichment (6-mer frequency, TF over GST control)

These sequences were tested against SPIB (Homo sapiens, UniProt Q01892 1-262) in the same assay as above. Details: protein: recombinant; tags: N-terminal GST; dsDNA, one strand shown.
Outline: as §1

Sequence of SPIB (Q01892 whole entry): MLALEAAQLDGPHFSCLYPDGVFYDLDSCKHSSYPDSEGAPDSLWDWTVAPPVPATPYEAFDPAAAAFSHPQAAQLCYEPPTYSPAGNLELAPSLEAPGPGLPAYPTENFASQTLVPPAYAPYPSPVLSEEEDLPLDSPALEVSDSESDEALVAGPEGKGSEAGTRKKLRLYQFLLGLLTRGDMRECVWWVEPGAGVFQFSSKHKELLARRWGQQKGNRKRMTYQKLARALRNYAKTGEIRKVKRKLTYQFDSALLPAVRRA

Point of comparison: TTATGC, binding signal 1.26 fold enrichment (6-mer frequency, TF over GST control). Against it:
- ATATAC — lower, 1.21 fold enrichment (6-mer frequency, TF over GST control)
- CTTTCC — higher, 2.18 fold enrichment (6-mer frequency, TF over GST control)
- ACGTCT — higher, 1.35 fold enrichment (6-mer frequency, TF over GST control)
- TCTACT — higher, 1.42 fold enrichment (6-mer frequency, TF over GST control)
- TTGGTT — higher, 1.47 fold enrichment (6-mer frequency, TF over GST control)
- GTTCTG — lower, 1.16 fold enrichment (6-mer frequency, TF over GST control)
- ATGGTT — higher, 1.3 fold enrichment (6-mer frequency, TF over GST control)
- TCCTTG — higher, 1.41 fold enrichment (6-mer frequency, TF over GST control)
- CGACTC — higher, 1.56 fold enrichment (6-mer frequency, TF over GST control)
- AAGTCC — higher, 1.28 fold enrichment (6-mer frequency, TF over GST control)
- ATTTAA — lower, 1.15 fold enrichment (6-mer frequency, TF over GST control)
- CCTGAC — higher, 1.46 fold enrichment (6-mer frequency, TF over GST control)
- CCCGAT — the same, 1.26 fold enrichment (6-mer frequency, TF over GST control)
- TAGTAT — higher, 1.33 fold enrichment (6-mer frequency, TF over GST control)
- AAACCT — lower, 1.11 fold enrichment (6-mer frequency, TF over GST control)
- GTCTCG — higher, 1.43 fold enrichment (6-mer frequency, TF over GST control)
- ACTTCA — higher, 1.47 fold enrichment (6-mer frequency, TF over GST control)
- CTCAAT — higher, 1.36 fold enrichment (6-mer frequency, TF over GST control)
- CCAATA — lower, 1.24 fold enrichment (6-mer frequency, TF over GST control)
- GCCTTA — higher, 1.27 fold enrichment (6-mer frequency, TF over GST control)
- GATTCA — lower, 1.04 fold enrichment (6-mer frequency, TF over GST control)
- GCTCCA — higher, 1.3 fold enrichment (6-mer frequency, TF over GST control)
- TCCTTT — higher, 1.67 fold enrichment (6-mer frequency, TF over GST control)
- CATTCT — lower, 1.22 fold enrichment (6-mer frequency, TF over GST control)
- TTCCTG — higher, 2.36 fold enrichment (6-mer frequency, TF over GST control)
- CCTCCT — higher, 1.61 fold enrichment (6-mer frequency, TF over GST control)
- TATGAT — lower, 1.23 fold enrichment (6-mer frequency, TF over GST control)
- CGATCT — higher, 1.3 fold enrichment (6-mer frequency, TF over GST control)
- AGCTAT — the same, 1.26 fold enrichment (6-mer frequency, TF over GST control)
- CTTGCC — lower, 1.22 fold enrichment (6-mer frequency, TF over GST control)
- TATCAT — lower, 1.11 fold enrichment (6-mer frequency, TF over GST control)
- ATTTCA — the same, 1.26 fold enrichment (6-mer frequency, TF over GST control)
- TCTCGA — higher, 1.43 fold enrichment (6-mer frequency, TF over GST control)
- TACGCT — lower, 1.18 fold enrichment (6-mer frequency, TF over GST control)
- CTGCTG — lower, 1.04 fold enrichment (6-mer frequency, TF over GST control)
- GCCTCG — lower, 1.19 fold enrichment (6-mer frequency, TF over GST control)
- TATTGA — lower, 1.11 fold enrichment (6-mer frequency, TF over GST control)
- TTGATA — lower, 1.08 fold enrichment (6-mer frequency, TF over GST control)
- TGGATG — higher, 1.64 fold enrichment (6-mer frequency, TF over GST control)
